Inconclusive results are not listed. Entries that show only a call come without a potency. Activity calls are given as the source filed them. Calls follow the shape of the dose curve; as a rule, active = well fitted curve in the direction sought with a large enough effect; inconclusive = small, poorly fitted or top-dose-only effect, or another doubt; inactive = no such curve, though single readings can be large; an effect the other way counts as inactive or inconclusive.
Experiment: qHTS of pediatric cancer cell lines to identify multiple opportunities for drug repurposing: Confirmatory screen for A673 cells (AID 1347110); also: nearly all actives have a fitted effect of over 65% in size; also: potency is read from the fitted curve at half-maximal effect
Conditions: A673 Ewing sarcoma cell viability; series mostly up to 45.9 µM
Method in brief: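 qHTS titration format: primary MIPE 0.78 nM-46 µM (11 pts), NPC 0.59 nM-46 µM; confirmation 11 pts. 48 h, CTG luminescence.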

Row | SMILES | Potency
1 | c1cnc2cc3c(cc2n1)C1CNCC3C1 | inactive
2 | Cc1cc(C2CCCCC2)n(O)c(=O)c1 | 11.7 µM (active)
3 | Nc1ncn([C@H]2C[C@H](O)[C@@H](CO)O2)c(=O)n1 | inactive
4 | CCN(CCO)CCCC(C)Nc1ccnc2cc(Cl)ccc12 (centres undefined) | inactive
5 | CCN(CC)C(=S)SSC(=S)N(CC)CC | 0.522 µM (active)
6 | Cc1ccc(NC(=O)c2ccc(CN3CCN(C)CC3)cc2)cc1Nc1nccc(-c2cccnc2)n1 | inactive

Experiment: qHTS of pediatric cancer cell lines to identify multiple opportunities for drug repurposing: Confirmatory screen for SK-N-MC cells (AID 1347111);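 also: cells exposed to compound for 48 h before the readout; nearly all actives have a fitted effect of over 70% in size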; also: potency is read from the fitted curve at half-maximal effect
Conditions: SK-N-MC cell viability; series mostly up to 45.9 µM
Method in brief: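 SK-N-MC cells at 500-1,000 cells/well in growth media were pre-incubated 5 h, then exposed to compounds at 11-point dilutions for 48 h at 37 degrees C, 5% CO2. Viability was read as CellTiter-Glo luminescence.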

Row | SMILES | Potency
7 | c1cnc2cc3c(cc2n1)C1CNCC3C1 | inactive
8 | Cc1cc(C2CCCCC2)n(O)c(=O)c1 | 5.22 µM (active)
9 | CC1(C)C(=O)N(CCN2CCC(C(=O)c3ccc(F)cc3)CC2)c2ccccc21 | 3.29 µM (active)
10 | CCN(CCO)CCCC(C)Nc1ccnc2cc(Cl)ccc12 (centres undefined) | inactive

Experiment: qHTS of pediatric cancer cell lines to identify multiple opportunities for drug repurposing: Confirmatory screen for BT-12 cells (AID 1347112); also: nearly all actives have a fitted effect of over 55% in size
Conditions: BT-12 rhabdoid tumor cells, viability; series mostly up to 45.9 µM
Method in brief: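 Viability after 48 h compound treatment at 37C, 500-1,000 cells/well, read as ATP luminescence with CellTiter-Glo. Primary screens used 11-point (MIPE, 0.78 nM-46 µM) or 8-point (NPC, 0.59 nM-46 µM) final concentrations; follow-up screens used 11-point dilutions.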

Row | SMILES | Potency
11 | c1cnc2cc3c(cc2n1)C1CNCC3C1 | inactive
12 | CCOc1cc(CC(=O)N[C@@H](CC(C)C)c2ccccc2N2CCCCC2)ccc1C(=O)O | inactive
13 | Nc1ncn([C@H]2C[C@H](O)[C@@H](CO)O2)c(=O)n1 | inactive
14 | CCN(CCO)CCCC(C)Nc1ccnc2cc(Cl)ccc12 (centres undefined) | inactive

Source: PubChem BioAssay (NCATS)
